Laboratory results from PubChem BioAssay AID1578 (Sanford-Burnham Center for Chemical Genomics, 2009).
Out of some 290,000 compounds screened, about 3,000 (1%) were called active. Many of the other results were omitted from the sample, so actives are more common in it than they were. Values without a mark were called inactive. Rule as the data show it: active = inhibition mostly above about 36% (no sharp cut-off); inactive = mostly below about 34%.

experiment: NOD1 signaling inhibitors, primary screen, cell-based, luminescence, uHTS (AID 1578); conditions: NOD1-driven NF-kB luciferase reporter cells, at 4 µM, stronger effect = higher value;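 also: HEK-293T reporter cells stimulated with the NOD1 agonist gamma-tri-DAP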

Structure (SMILES) | inhibition
CCCCN(C)C1CCN(C(=S)Nc2ccc(OC)cc2)CC1 | -31.8%
Cc1ccc(/C=N/Nc2cccc(C(=O)O)c2)s1 | 4.1%
CC(C)[C@H](NC(=O)N1CCn2c1nc1ccccc12)C(=O)N[C@@H](C(=O)O)c1ccccc1 | 1.1%
O=c1cc(NS(=O)(=O)c2ccccc2)nc(SCc2ccc(Cl)cc2)[nH]1 | -1.1%
c1ccc(OCCOCCN2CCOCC2)cc1 | 7.9%
COc1ccc(OCc2cc(C(=O)N3CCCCCCC3)no2)c(Cl)c1 | -23.7%
Cc1ccc(C(=O)NC(=S)/C=C2\N(C)c3ccccc3C2(C)C)cc1 | 15.2%
CCCCN(CC)S(=O)(=O)c1ccc2c(c1)n(C)c(=O)c(=O)n2C | -6%
COCCCN=C1NN=C(c2cc(C)n(-c3ccccc3F)c2C)CS1 | 10.1%
Cc1ccc(NC(=O)C2CC(=O)n3ncnc3N2)cc1C (stereo not given) | -33.1%
O=C(C1COc2ccccc2O1)N1CCCC1 (stereo not given) | 9.4%
COc1ccc(-c2cn(-c3ccccc3)c(=S)[nH]2)cc1OC | -4.4%
CC(C)c1ccc(/C=N/NC(=O)CC(=O)NCc2ccccc2)cc1 | -41.2%
CC(=O)N1[C@H](Cc2ccccc2)C=C[C@]1(C)C(=O)NCc1ccccn1 | -2.7%
CC(CN1C(C)CCCC1C)OC(=O)c1ccc(Cl)cc1Cl (stereo not given) | -14.9%
CC(C)(C)c1ccc(Oc2ccc(N)cn2)cc1 | 65.9% (active)
CC1=CC(C)(C)N(C(=O)CN2C(=O)CCC2=O)c2ccc(C)cc21 | -11.3%
CCNC(=O)NC(=O)C(C)OC(=O)c1oc2ccc(OC)cc2c1C (stereo not given) | 25.1%
COCCCNC(=S)Nc1cc2oc3ccccc3c2cc1OC | 5.2%
CCOC(=O)c1c(NC(=O)CC)sc2c1CCN(Cc1ccccc1)C2 | -21.7%
COc1ccc(S(=O)(=O)Cc2ccc(C(=O)NCc3ccc(C)cc3)o2)cc1 | -23.8%
CCOC(=O)N1CCN(S(=O)(=O)N2CCCC(C(=O)NCCc3ccccc3)C2)CC1 (stereo not given) | -26.5%
COc1cccc(CNC(=O)CCC2CCCN(C(=O)Cc3ccccc3F)C2)c1 (stereo not given) | -26.2%
COc1ccc(CCNC(=O)CSc2ccc(-c3ccco3)nn2)cc1OC | -15.4%

Structure (SMILES) | inhibition
CC[n+]1ccccc1/C=C/c1ccc(N(C)C)cc1 | 40.5%
N#CC(c1nc2ccccc2nc1N1CCCC1)S(=O)(=O)c1ccccc1 (stereo not given) | 10.2%
CCCNC(=O)CN1C(=O)COc2ccc(S(=O)(=O)N3CCCCCC3)cc21 | -13.3%
C#Cc1ccc([C@H]2C=C(C(=O)N3CCN(Cc4ccc5c(c4)OCO5)CC3)O[C@@H](OCc3ccc(CO)cc3)C2)cc1 | 1.8%
COc1ccc(-c2nc3ccccn3c2NCc2ccc3c(c2)OCO3)cc1 | -27.1%
CN(C)S(=O)(=O)N1CCC(Oc2ccc(C(=O)NC3CCCCC3)cc2)CC1 | -24.9%
O=C(Nc1ccon1)c1ccc(S(=O)(=O)N2CCOCC2)cc1 | -5.1%
CCOC(=O)C1CCN(C(=O)CCc2ccc(S(=O)(=O)NC(C)C)cc2)CC1 | -6.7%
CN(C)CCNC(=O)/C(=C/c1ccc(-c2cccc(Cl)c2)o1)NC(=O)c1ccccc1 | 112% (active)
O=C1NN(c2ccccc2)C(=O)/C1=C/c1ccc(Sc2cccc3ccccc23)o1 | 74.7% (active)
Cc1cccc(N(CC(=O)NC2CCCCC2)C(=O)CCCC(=O)Nc2ccccn2)c1 | -26.2%
N#C/C(=C\c1ccc(OCc2ccccc2)cc1)C(=O)Nc1nc2c(s1)CCN(Cc1ccccc1)C2 | -24.8%
COc1ccccc1NC(=S)N1CCc2cc(OC)c(OC)cc2C1 | -30%
COc1cc(OC)cc(-c2nnc(SCC(=O)N(Cc3ccccc3)C(C)(C)C)o2)c1 | 14.6%
O=C1c2ccccc2-c2onc3ccc(Oc4ccccc4)c1c23 | 86.3% (active)
CCCn1c2ccccc2c2cnn(CC(=O)NC3CCCCC3)c(=O)c21 | -26.9%
O=c1nc(SCc2ccccc2Cl)nc(-c2ccc(Cl)cc2)[nH]1 | 57.8% (active)
O=C(NC(=S)Nc1ccc2[nH]c(=O)[nH]c2c1)c1ccccc1Cl | -31.2%
CCCCOC(=O)c1cccnc1 | 9.9%
CCc1ccc2c(CN3CCN(S(=O)(=O)c4ccc5c(c4)OCCO5)CC3)cc(=O)oc2c1 | -2.7%
COc1ccccc1NS(=O)(=O)c1cc(NC(=O)c2cc3ccccc3oc2=O)ccc1C | 42.3%
CCOC(=O)c1c(N)sc2c(OCC)c(Br)ccc12 | -11.3%
O=C(COc1ccc2ccc(=O)oc2c1)Nc1cccnc1 | -31.3%
CCOc1c(Br)ccc2c1sc1nc[nH]c(=O)c12 | 66.7% (active)

Structure (SMILES) | inhibition
CC1CCc2sc3ncnc(N4CCN(C)CC4)c3c2C1 (stereo not given) | 13.5%
C/C(=N\OCc1cccc(C(=O)O)c1)c1ccc(Cl)cc1 | 47.4% (active)
O=C(CN1C(=O)/C(=C/c2ccccc2F)Sc2ccccc21)NCCCN1CCOCC1 | -19.9%
COc1nc(N/N=C/c2ccc(C)cc2)nc(N2CCCCC2)n1 | -27.3%
OC(CNc1ncnc2sccc12)c1ccccc1 (stereo not given) | -2.4%
CCOc1cc(NC(=O)CCl)c(OCC)cc1NC(=O)CCl | 71.2% (active)
NS(=O)(=O)c1ccc(CNC(=S)NCc2ccc(F)cc2)cc1 | 14.6%
Cc1nn(-c2ccccc2)c2c1C(c1ccc(O)c(O)c1)N1C(=N2)C(Nc2ccccc2)=Nc2ccccc21 (stereo not given) | -2.4%
Fc1ccc(COc2ccc(-c3nnco3)cc2)cc1 | -10.4%
COc1ccccc1-c1noc(CCCC(=O)N2CCOCC2)n1 | -3.7%
CC(C)N=c1scc(-c2cccs2)n1/N=C/c1ccc(O)c(O)c1O | 54.6%
O=C1c2ccccc2C(=O)C12OC2c1ccc(Cl)cc1 (stereo not given) | 81.6% (active)
COc1cccc(CN(Cc2ccco2)C(c2ccc(F)cc2)c2nnnn2C(C)(C)C)c1 (stereo not given) | 50.8% (active)
COC(=O)c1ccccc1NS(=O)(=O)c1ccc(NC(C)=O)cc1 | 0.6%
COc1ccc(NC(=O)Cc2c(C)n(C(=O)c3ccc(Cl)cc3)c3ccc(OC)cc23)cc1 | -13.3%
O=C(O)c1c2c(nc3ccccc13)/C(=C/c1ccc(O)cc1)CCC2 | -23.9%
CN(CCCN1CCOCC1)C(=O)c1cc(COc2cccc(C(F)(F)F)c2)on1 | -8.6%
C/C(=N\NC(=O)c1ccccc1O)c1cccs1 | 69.7% (active)
Cc1ccc2sc(NNC(=O)c3cc(-c4cccs4)nc4ccccc34)nc2c1C | -36.7%
CCOC(=O)c1cnn(-c2nc(C)nc3sc4c(c23)CCC4)c1N | -33%
CC(C)NC(=O)NC(=O)COC(=O)c1cc[n+]([O-])cc1 | -6.6%
CCC1CCC(C(=O)NC(C(=O)NCCN2CCOCC2)C(C)C)CC1 (stereo not given) | -24.4%
CC1CCCN(S(=O)(=O)c2ccc(NC(=O)Cn3nnc(-c4ccccc4F)n3)cc2)C1 (stereo not given) | -31.2%
O=S(=O)(NC1CCCC1)c1ccc(Br)s1 | -14%

Structure (SMILES) | inhibition
COc1ccc(-c2cc(-c3ccccc3)nc(SC(C)C(=O)O)c2C#N)cc1 (stereo not given) | -21.4%
Cc1c(C)c2ccc(OCC(=O)NC(Cc3ccc(Cl)cc3)C(=O)O)cc2oc1=O (stereo not given) | -25%
Cc1cc(C)c(NC(=O)COC(=O)c2cc([N+](=O)[O-])ccc2N2CCOCC2)c(C)c1 | -25.6%
CCN(CC(=O)NCc1ccc(F)cc1)CC(=O)NC1CCCC1 | -35.5%
CC1(C)CC(=O)c2c(O)cc(O)cc2O1 | -18.9%
COC(=O)c1c(N)sc(C(=O)NCCc2ccccc2)c1C | 69.8% (active)
O=C(Cn1c(=O)c2sccc2n(Cc2ccc([N+](=O)[O-])cc2)c1=O)NCCc1ccccc1 | -16.6%
Cc1cccc(NC(=O)NCC2CCN(c3ccc(S(=O)(=O)N4CCOCC4)cc3)CC2)c1 | -10.9%
CC(=O)Nc1cccc(Cl)c1C(=O)O | -21.4%
COc1ccc2sc(NC(=O)CC(C)C)nc2c1 | -66.7%
Cc1ccsc1C(=O)NNC(=O)C1CC=CCC1C(=O)O (stereo not given) | -25.2%
CN1CC(=O)N(CC(=O)Nc2cc(Cl)cc(Cl)c2)C1=O | -17.3%
CC(=O)N1CCc2cc(S(=O)(=O)Nc3ccc(C)cc3)ccc21 | 0%
COc1ccc(OCC(=O)Nc2ccc3c(c2)nc(CCN2CCCCC2)n3C)cc1 | -22.2%
O=C(CC1Sc2ccccc2NC1=O)OC(C(=O)NCCc1ccccc1)c1cccnc1 (stereo not given) | 3.7%
CC(C)CCn1c(O)c(N=NC(=O)c2ccco2)c2ccccc21 | 24.4%
CCCc1nc2ccccc2c(C(=O)OCC(=O)Nc2cccc(S(=O)(=O)N3CCOCC3)c2)c1CC | 25.8%
CS(=O)(=O)c1nc(-c2ccccc2)cc(-c2ccccc2)c1C#N | 68.3% (active)
CN(Cc1ccccc1)c1ncnc2ccc(Br)cc12 | 10.2%
Cc1ccc(/C=C2/SC(=S)N(CCCC(=O)Nc3cc([N+](=O)[O-])ccc3O)C2=O)cc1 | 71.1% (active)
COc1cccc(/C=C/c2n[nH]c(=O)c(C#N)c2C)c1 | -7.2%
Cc1cc(C)c2c(N)c(C(=O)c3ccccc3Cl)sc2n1 | 0.3%
CCCn1nc([N+](=O)[O-])c(C(C#N)c2nc3ccccc3s2)c(Cl)c1=O (stereo not given) | 63.6%
